Laboratory results taken from the supplement of paper PMC6411743.
± gives the standard deviation of the averaged measurements. The full data set covers some 6,200 targets. This sample favours those with the largest changes.

Compound: Nc1ncnc2c1ncn2[C@@H]1O[C@H](COP(=O)(O)OP(=O)(O)NP(=O)(O)O)[C@@H](O)[C@H]1O [adenylyl imidodiphosphate]
Test: NP40-soluble protein abundance relative to vehicle (solubility fold change) (ratio); higher = more soluble protein in presence of AMP-PNP
How it was run: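 Jurkat crude lysate (Dounce-homogenised) was treated with eight concentrations from 0.1 to 10 mM for 10 min at room temperature, then 3 min at 37 °C. It was solubilised with 0.8% NP40 and benzonase (60 min, 4 °C) and ultracentrifuged, and the supernatant was TMT-labelled for LC-MS/MS. Intensities were vsn-normalised, and the value is the fold change against the NP40-processed vehicle per replicate, from three independent experiments.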

Chain of UniProt Q71F23 (Q71F23 whole entry): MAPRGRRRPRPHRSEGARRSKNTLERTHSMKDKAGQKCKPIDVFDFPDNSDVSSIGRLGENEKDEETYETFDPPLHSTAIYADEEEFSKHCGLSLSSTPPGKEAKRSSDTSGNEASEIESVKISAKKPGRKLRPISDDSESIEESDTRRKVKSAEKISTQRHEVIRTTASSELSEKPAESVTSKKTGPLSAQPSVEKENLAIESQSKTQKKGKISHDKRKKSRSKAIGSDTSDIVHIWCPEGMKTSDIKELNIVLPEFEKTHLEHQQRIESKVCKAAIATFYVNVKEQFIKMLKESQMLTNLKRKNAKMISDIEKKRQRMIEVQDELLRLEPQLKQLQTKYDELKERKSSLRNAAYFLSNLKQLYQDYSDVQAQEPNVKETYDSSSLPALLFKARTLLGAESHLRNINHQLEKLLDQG
Chain of UniProt Q6RI45 (Q6RI45 whole entry): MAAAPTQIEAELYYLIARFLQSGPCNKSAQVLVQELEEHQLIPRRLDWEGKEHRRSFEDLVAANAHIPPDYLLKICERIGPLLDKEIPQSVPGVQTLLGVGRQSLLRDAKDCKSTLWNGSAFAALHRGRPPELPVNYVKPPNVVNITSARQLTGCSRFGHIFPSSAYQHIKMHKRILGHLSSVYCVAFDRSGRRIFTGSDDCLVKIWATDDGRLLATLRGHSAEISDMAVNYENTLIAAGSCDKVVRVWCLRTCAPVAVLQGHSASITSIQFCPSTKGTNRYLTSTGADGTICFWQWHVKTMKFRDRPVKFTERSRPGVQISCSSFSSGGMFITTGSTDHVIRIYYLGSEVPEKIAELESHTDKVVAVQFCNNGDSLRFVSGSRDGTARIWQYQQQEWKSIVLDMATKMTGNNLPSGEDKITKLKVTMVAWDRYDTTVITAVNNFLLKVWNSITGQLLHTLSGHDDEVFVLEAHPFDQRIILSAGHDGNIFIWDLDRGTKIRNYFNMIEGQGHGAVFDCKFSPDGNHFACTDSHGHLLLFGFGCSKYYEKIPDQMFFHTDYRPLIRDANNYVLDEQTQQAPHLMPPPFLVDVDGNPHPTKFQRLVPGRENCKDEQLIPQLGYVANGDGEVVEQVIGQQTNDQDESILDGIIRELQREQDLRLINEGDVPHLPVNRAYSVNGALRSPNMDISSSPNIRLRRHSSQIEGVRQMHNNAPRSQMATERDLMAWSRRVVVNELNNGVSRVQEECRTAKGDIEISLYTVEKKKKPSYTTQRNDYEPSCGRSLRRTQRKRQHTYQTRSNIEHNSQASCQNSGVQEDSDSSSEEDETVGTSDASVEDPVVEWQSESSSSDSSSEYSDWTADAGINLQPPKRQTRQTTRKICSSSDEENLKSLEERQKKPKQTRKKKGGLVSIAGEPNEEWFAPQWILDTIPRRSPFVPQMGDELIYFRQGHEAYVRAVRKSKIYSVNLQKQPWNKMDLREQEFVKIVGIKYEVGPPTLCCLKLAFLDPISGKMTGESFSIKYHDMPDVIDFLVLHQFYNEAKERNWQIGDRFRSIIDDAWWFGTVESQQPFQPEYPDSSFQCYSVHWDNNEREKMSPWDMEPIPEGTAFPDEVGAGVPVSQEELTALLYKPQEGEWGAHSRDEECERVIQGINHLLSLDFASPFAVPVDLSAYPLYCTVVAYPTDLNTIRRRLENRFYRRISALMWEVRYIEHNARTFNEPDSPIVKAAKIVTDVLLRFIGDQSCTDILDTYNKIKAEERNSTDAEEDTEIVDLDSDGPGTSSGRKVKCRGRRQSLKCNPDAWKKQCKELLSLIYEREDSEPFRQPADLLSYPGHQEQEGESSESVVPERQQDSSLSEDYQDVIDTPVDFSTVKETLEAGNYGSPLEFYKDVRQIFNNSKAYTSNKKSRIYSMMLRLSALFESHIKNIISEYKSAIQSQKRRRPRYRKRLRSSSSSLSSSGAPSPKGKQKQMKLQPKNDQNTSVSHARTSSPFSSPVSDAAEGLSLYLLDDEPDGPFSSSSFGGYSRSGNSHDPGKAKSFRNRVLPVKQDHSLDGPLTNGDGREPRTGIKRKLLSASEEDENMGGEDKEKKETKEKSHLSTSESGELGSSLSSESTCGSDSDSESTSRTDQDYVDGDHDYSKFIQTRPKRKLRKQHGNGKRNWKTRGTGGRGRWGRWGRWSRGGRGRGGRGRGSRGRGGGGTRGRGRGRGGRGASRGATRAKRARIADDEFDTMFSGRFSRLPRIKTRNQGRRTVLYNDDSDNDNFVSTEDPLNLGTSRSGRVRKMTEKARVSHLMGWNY
Chain of UniProt Q8TEQ0 (Q8TEQ0 whole entry): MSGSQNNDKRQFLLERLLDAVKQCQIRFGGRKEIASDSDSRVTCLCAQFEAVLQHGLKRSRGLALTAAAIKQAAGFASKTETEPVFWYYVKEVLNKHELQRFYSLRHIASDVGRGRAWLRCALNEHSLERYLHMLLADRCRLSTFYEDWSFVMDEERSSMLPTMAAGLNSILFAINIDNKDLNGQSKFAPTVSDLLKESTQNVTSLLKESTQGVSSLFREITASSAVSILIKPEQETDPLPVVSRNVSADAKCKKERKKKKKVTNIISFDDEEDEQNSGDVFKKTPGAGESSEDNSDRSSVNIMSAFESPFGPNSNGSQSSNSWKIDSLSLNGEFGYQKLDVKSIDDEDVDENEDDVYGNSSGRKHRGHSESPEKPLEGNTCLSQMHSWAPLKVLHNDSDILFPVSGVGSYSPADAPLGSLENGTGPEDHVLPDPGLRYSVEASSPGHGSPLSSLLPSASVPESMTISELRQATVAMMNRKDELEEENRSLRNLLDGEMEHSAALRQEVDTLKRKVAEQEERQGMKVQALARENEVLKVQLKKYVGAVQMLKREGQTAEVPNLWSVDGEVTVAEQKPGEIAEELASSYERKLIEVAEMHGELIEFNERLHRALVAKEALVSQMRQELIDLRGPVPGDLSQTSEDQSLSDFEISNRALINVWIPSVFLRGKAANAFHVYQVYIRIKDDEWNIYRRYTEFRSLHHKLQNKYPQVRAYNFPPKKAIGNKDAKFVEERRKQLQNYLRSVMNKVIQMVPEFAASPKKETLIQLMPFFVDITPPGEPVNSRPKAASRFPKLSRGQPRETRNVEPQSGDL
Chain of UniProt Q7L0J3 (Q7L0J3 whole entry): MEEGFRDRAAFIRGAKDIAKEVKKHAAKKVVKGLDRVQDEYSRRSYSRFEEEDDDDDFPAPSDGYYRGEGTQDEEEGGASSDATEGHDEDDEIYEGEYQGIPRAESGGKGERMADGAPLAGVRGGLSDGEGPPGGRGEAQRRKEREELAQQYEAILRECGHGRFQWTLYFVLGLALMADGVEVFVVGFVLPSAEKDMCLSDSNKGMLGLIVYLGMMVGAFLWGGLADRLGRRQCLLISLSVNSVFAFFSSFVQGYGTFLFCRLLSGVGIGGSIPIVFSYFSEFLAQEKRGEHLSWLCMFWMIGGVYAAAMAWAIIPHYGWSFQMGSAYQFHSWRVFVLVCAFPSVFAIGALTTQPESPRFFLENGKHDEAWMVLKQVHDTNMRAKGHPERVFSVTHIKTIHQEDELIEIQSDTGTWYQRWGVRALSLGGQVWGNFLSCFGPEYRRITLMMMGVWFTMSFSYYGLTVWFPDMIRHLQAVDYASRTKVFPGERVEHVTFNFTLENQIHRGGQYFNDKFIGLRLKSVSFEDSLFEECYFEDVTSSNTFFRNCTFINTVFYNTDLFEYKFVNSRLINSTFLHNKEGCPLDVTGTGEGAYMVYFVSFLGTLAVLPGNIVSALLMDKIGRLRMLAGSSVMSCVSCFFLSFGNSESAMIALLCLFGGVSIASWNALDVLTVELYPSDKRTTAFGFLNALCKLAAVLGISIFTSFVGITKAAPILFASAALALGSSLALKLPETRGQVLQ
Chain of UniProt Q8IXQ5 (Q8IXQ5 whole entry): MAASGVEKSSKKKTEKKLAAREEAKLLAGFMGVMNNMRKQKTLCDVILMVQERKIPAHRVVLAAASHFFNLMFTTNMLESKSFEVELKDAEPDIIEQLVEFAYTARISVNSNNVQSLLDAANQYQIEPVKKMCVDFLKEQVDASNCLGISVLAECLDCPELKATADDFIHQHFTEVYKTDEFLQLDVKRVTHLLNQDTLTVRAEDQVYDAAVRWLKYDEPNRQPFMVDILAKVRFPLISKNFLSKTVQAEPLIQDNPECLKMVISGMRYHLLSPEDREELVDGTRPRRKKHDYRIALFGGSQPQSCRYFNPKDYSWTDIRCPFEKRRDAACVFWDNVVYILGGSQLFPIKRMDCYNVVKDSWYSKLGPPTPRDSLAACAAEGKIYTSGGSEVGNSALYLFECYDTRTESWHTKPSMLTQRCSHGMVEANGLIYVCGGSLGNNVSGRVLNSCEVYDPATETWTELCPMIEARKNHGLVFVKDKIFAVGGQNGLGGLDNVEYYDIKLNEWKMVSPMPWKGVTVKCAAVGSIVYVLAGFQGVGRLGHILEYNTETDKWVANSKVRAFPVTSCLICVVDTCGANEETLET
Chain of UniProt Q86VR2 (Q86VR2 whole entry): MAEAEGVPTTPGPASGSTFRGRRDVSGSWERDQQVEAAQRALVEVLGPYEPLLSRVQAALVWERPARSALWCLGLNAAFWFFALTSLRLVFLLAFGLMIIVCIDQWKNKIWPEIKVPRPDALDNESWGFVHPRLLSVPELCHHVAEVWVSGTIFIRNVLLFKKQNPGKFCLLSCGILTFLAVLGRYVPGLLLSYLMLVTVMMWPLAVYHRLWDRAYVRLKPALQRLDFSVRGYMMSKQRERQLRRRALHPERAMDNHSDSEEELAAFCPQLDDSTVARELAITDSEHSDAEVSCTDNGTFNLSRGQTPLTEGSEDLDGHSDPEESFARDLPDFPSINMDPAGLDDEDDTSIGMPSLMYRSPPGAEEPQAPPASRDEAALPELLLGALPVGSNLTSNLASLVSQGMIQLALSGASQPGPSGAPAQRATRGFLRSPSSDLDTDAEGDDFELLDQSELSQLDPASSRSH
Chain of UniProt Q6IAA8 (Q6IAA8 whole entry, one chain of several): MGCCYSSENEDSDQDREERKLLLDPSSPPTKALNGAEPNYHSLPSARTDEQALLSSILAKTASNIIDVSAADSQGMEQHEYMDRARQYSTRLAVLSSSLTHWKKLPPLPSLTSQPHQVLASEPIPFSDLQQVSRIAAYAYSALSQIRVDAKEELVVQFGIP

Target	NP40-soluble protein abundance (concentration: 1mM)	NP40-soluble protein abundance (concentration: 2mM)	NP40-soluble protein abundance (concentration: 4mM)	NP40-soluble protein abundance (concentration: 6mM)	NP40-soluble protein abundance (concentration: 8mM)	NP40-soluble protein abundance (concentration: 10mM)
UniProt Q8TEQ0|Q8TEQ0-2	1.02 ± 0.035	1.03 ± 0.047	1.01 ± 0.029	0.98 ± 0.054	0.969 ± 0.017	0.953 ± 0.021
UniProt Q7L0J3|Q7L0J3-2	1 ± 0.032	1.05 ± 0.072	1.03 ± 0.031	1.02 ± 0.025	1.03 ± 0.033	1.02 ± 0.028
TAF9 (UniProt Q16594)	1.009 ± 0.0054	1.04 ± 0.02	1.01 ± 0.018	1.01 ± 0.018	1.03 ± 0.016	1.05 ± 0.039
UniProt Q6IAA8|F5GX19|F5H3Y3|F5H479|H0YFI1	1.02 ± 0.025	1.04 ± 0.028	1.04 ± 0.047	0.992 ± 0.051	0.975 ± 0.017	0.966 ± 0.035
UniProt Q15642-2|Q15642-3|Q15642-4|W4VSQ9|M0R0F9	1.09 ± 0.014	1.07 ± 0.036	1.07 ± 0.014	1.04 ± 0.054	1.07 ± 0.025	1.06 ± 0.065
UniProt Q15390|H0YBZ4|Q15390-2	1.008 ± 0.0075	1.05 ± 0.071	1.01 ± 0.02	1 ± 0.011	0.9719 ± 0.0073	0.989 ± 0.021
MDC1 (UniProt Q14676)	1.13 ± 0.032	1.31 ± 0.086	1.49 ± 0.12	1.86 ± 0.28	2.04 ± 0.41	2.34 ± 0.53
UniProt Q8IXQ5|Q8IXQ5-2|Q8IXQ5-5	0.984 ± 0.042	0.979 ± 0.018	0.974 ± 0.029	0.9744 ± 0.0094	0.983 ± 0.044	0.9769 ± 0.0044
UniProt Q15223	1.01 ± 0.026	1.028 ± 0.0082	1.011 ± 0.0089	1.01 ± 0.011	0.997 ± 0.023	1.01 ± 0.028
DTX3L (UniProt Q8TDB6)	1.03 ± 0.02	1.01 ± 0.024	1.04 ± 0.059	0.994 ± 0.03	0.996 ± 0.038	0.993 ± 0.022
Q5THR1|Q9H5Z1|Q9H5Z1-2|F2Z2Z2 (UniProt Q9H5Z1)	1.02 ± 0.061	0.96808 ± 0.00094	1.01 ± 0.011	0.987 ± 0.024	0.991 ± 0.022	0.997 ± 0.023
GATAD2B (UniProt Q8WXI9)	1.01 ± 0.014	1.06 ± 0.046	1.024 ± 0.0076	1.01 ± 0.049	0.994 ± 0.035	1.02 ± 0.03
SYAP1 (UniProt Q96A49)	1 ± 0.046	1.06 ± 0.077	0.952 ± 0.072	0.94 ± 0.021	0.94 ± 0.039	0.918 ± 0.08
UniProt Q8WUB8|Q8WUB8-2|Q8WUB8-3|S5FZ81	1.01 ± 0.045	1.04 ± 0.034	1.07 ± 0.023	1.11 ± 0.045	1.08 ± 0.051	1.15 ± 0.061
PPWD1 (UniProt Q96BP3)	0.984 ± 0.013	0.933 ± 0.087	1 ± 0.06	1.01 ± 0.037	1.04 ± 0.042	1.02 ± 0.036
UniProt Q8IYB5-2|Q8IYB5-3	0.988 ± 0.028	0.986 ± 0.011	1.01 ± 0.031	0.995 ± 0.038	0.995 ± 0.025	1.01 ± 0.015
UniProt Q71F23	1.05 ± 0.028	1.07 ± 0.034	1.03 ± 0.016	1.02 ± 0.039	1.07 ± 0.013	1.08 ± 0.0087
RHOT2 (UniProt Q8IXI1)	1.02 ± 0.021	1 ± 0.073	1.02 ± 0.03	0.9999 ± 0.006	1.004 ± 0.01	1.02 ± 0.034
UniProt Q8WUQ7|Q8WUQ7-2	1.05 ± 0.027	1.05 ± 0.027	1.09 ± 0.03	1.06 ± 0.023	1.06 ± 0.031	1.11 ± 0.063
UniProt Q8WZA9	1.03 ± 0.023	1.08 ± 0.07	1.04 ± 0.059	0.988 ± 0.028	0.981 ± 0.021	0.989 ± 0.067
LEO1 (UniProt Q8WVC0)	1.025 ± 0.006	1.04 ± 0.062	1.01 ± 0.029	1.02 ± 0.03	0.997 ± 0.016	1.02 ± 0.024
UniProt Q7Z3B4|Q7Z3B4-3	0.969 ± 0.054	0.9436 ± 0.0042	1 ± 0.064	1.07 ± 0.067	1.13 ± 0.078	1.09 ± 0.11
TGFBRAP1 (UniProt Q8WUH2)	0.96 ± 0.042	0.89 ± 0.093	0.93 ± 0.048	0.895 ± 0.064	0.916 ± 0.047	0.889 ± 0.052
UniProt Q8NDV3-2|Q8NDV3-3	0.953 ± 0.039	0.942 ± 0.011	0.928 ± 0.015	0.977 ± 0.0022	0.945 ± 0.025	0.944 ± 0.033
UniProt Q86VR2	0.989 ± 0.0052	0.966 ± 0.024	0.977 ± 0.025	0.976 ± 0.015	0.9994 ± 0.002	0.952 ± 0.01
UniProt Q93074-2	1.01 ± 0.032	1 ± 0.028	1.06 ± 0.019	0.971 ± 0.08	0.984 ± 0.042	0.999 ± 0.067
UniProt Q14444|Q14444-2	1.12 ± 0.041	1.22 ± 0.17	1.16 ± 0.064	1.19 ± 0.13	1.19 ± 0.094	1.25 ± 0.08
UniProt Q6RI45|Q6RI45-2|Q6RI45-3|Q6RI45-4|Q6RI45-5	0.999 ± 0.016	0.9969 ± 0.0018	0.986 ± 0.016	0.9818 ± 0.0045	1 ± 0.043	1 ± 0.022
UniProt Q13362-2|Q13362-3|Q13362-4	0.982 ± 0.017	1.04 ± 0.036	0.989 ± 0.018	0.976 ± 0.036	0.948 ± 0.018	0.966 ± 0.043
UniProt Q5H8A4-5	0.979 ± 0.011	0.971 ± 0.019	0.983 ± 0.034	0.92 ± 0.01	0.9558 ± 0.0061	0.952 ± 0.016
